Several values for one entry are separate records, joined by “and”; a condition that tells them apart may be missing. Equal values may be shown once. Out of some 260,000 compounds screened, about 1,500 (0.58%) were called active. Not shown: some 5% with an inconclusive outcome.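 The calls were made as follows: active = inhibition above a set limit at one or more doses, reproduced on every date tested; inconclusive = results disagree between test dates, or hit never tested in dose response; inactive = the rest.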 These entries were drawn from the full list. Entries with a potency or affinity are not part of this list.
Target: Virion infectivity factor (Human immunodeficiency virus type 1 group M subtype B (isolate BH10)) + Virion infectivity factor (Human immunodeficiency virus type 1 group M subtype B (isolate BRU/LAI)) + Virion infectivity factor (Human immunodeficiency virus type 1 group M subtype B (isolate PCV12)) + Virion infectivity factor (Human immunodeficiency virus type 1 group M subtype B (isolate HXB2)) + DNA dC->dU-editing enzyme APOBEC-3G (Homo sapiens) (UniProt P69720+P69721+P69722+P69723+Q9HC16)
Assay: HIV-1 Vif–A3G interaction blockers – biochemical, TR-FRET, GST-Vif 1-94, biotin-A3G peptide, dose response retest, primary screen (AID 1117319);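 also: Vif residues 1-94 fused to GST binding biotinylated APOBEC3G peptide 110-148; 0% = full assay without inhibitor and 100% = GST in place of GST-Vif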
Conditions: TR-FRET GST-Vif / biotin-A3G peptide binding; stronger effect = higher value

inhibition, inactive:
C=CCn1c(=O)c2ccccc2n2c(SCc3nc4ccccc4s3)nnc12 0.94%
Cc1oc(-c2ccccc2F)nc1CS(=O)CC(=O)NCc1ccccc1 (stereo unspecified) -9.75%
Nn1cnnc1N/N=C/c1ccc(Cl)cc1Cl -0.88%
Cc1ccc(-c2cc(C(=O)Nc3c(C)n(C)n(-c4ccccc4)c3=O)no2)cc1 -0.77%
Cc1c(NC(=O)c2cc(-c3ccccc3)on2)c(=O)n(-c2ccccc2)n1C -2.53%
COc1ccc(-c2cc(C(=O)Nc3c(C)n(C)n(-c4ccccc4)c3=O)no2)cc1OC -4.54%
COc1ccc(-c2cc(C(=O)Nc3c(C)n(C)n(-c4ccccc4)c3=O)no2)cc1 -3.59%
Cc1ccc(NC(=O)C2CC(O)CN2C(=O)OCc2ccccc2)cc1C (stereo unspecified) -2.11%
CCc1nn2c(NCCOC)cc(C)nc2c1-c1ccc(F)cc1 -2.39%
CC1CCCCC1NC(=O)Cn1nnc2ccccc2c1=O (stereo unspecified) -5.45%
CCCN(C(=O)COc1ccc(C(C)=O)cc1OC)C1CCS(=O)(=O)C1 (stereo unspecified) -0.07%
CC(C)OCCCNCc1cccs1 -0.18%
CCCSC1=N/C(=C\c2ccsc2)C(=O)S1 0.21%
C=CCSC1=N/C(=C\c2ccsc2)C(=O)S1 2.35%
C=CCSC1=N/C(=C\c2ccc(C(=O)O)cc2)C(=O)S1 -15.6%
CCCSC1=N/C(=C\c2ccc3c(c2)OCO3)C(=O)S1 27%
CCSC1=N/C(=C\c2ccc(-c3ccccc3[N+](=O)[O-])o2)C(=O)S1 13.5%
CCOc1c(OC(C)=O)ccc(/C=C2\N=C(SCC)SC2=O)c1[N+](=O)[O-] 9.49%
COc1ccccc1NC(=O)NCCN1C(=O)C2C3C=CC(C3)C2C1=O (stereo unspecified) 4.08%
CCOC(=O)c1c(-c2ccc(Cl)cc2)cn2ccccc12 13.8%
COc1ccc(OC)c(NC(=O)c2ccccc2N(Cc2ccccc2)S(C)(=O)=O)c1 7.69%
CC(OC(=O)c1ccc(Cl)nc1)C(=O)NC1(C#N)CCCCC1 (stereo unspecified) 2.48%
COc1cccc(C(=O)NCC(c2ccc3c(c2)OCO3)N2CCN(c3ccc(F)cc3)CC2)c1 (stereo unspecified) -2.23%
CC(=O)N1CCOc2ccc(S(=O)(=O)NCCc3cccc(C)c3)cc21 2.22%
Cc1ccc2cc(CN(CCN3CCOCC3)Cc3nnnn3Cc3ccco3)c(=O)[nH]c2c1C 11.1%
Cc1ccc2cc(CN(Cc3ccc4c(c3)OCO4)Cc3nnnn3Cc3ccco3)c(=O)[nH]c2c1C -12.9% and 10.6%

Source: PubChem BioAssay AID1117319 (Southern Research Institute, 2015)
